Consider 46 compounds from PubChem BioAssay AID2685 (National Center for Advancing Translational Sciences (NCATS), 2010).

The campaign covered roughly 320,000 compounds. About 2,100 (0.66%) were called active. Inconclusive results (about 53%) are left out. Calls come from the whole dose curve; as a rule, active = well fitted inhibition curve with a large enough effect in the signal ratio, with a control signal flat (not every such curve was filed as active); inconclusive = small, poorly fitted or top-dose-only effect, or effect the other way, or a change in a side signal; inactive = flat fitted curve, though single readings scatter; the % refers to the signal ratio. Shown is part of a subset that was picked to be rich in actives.
Potency is the fitted concentration of half-maximal effect.

The nature of the experiment: qHTS Assay for Lipid Storage Modulators in Drosophila S3 Cells.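 For cell number change: cells counted by Cell Tracker Red CMTPX staining in the red channel.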 For lipid storage change, negative = inhibition: % is set by controls: 0 for no effect and ±100 for the full control effect. Conditions: BODIPY lipid droplet fluorescence, 18-24 h, cells fed with added oleic acid; cell number change: measured here: cell count max response; series mostly up to 46.1 µM; lipid storage change, negative = inhibition: at the top concentration. Put shortly: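 Drosophila S3 cells loaded with oleic acid (400 uM, as added) and compounds at several concentrations; lipid droplets imaged by 488-nm laser-scanning cytometry, 500–530 nm intensity and object ratio to cell channel. Percent activity normalized to 20 uM Triacsin C.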
As to `CCOc1ccccc1NCc1cc(=O)oc2cc(C)ccc12`, the outcome was inactive and the cell number change was -3.97%.

Turning to `O=C(/C(=C/c1ccccc1)c1ccccc1)N1CCCCC1`, the “lipid storage change, negative = inhibition” value is -0.342% (inactive) and the cell number change is -13.6%. For `CN(C)c1ccc(C(=S)N2CCN(Cc3ccccc3)CC2)cc1` the same measures were 10.1% (inactive) and -4.36%. With `CC(C)c1ccc(NC(=O)N2CCOCC2)cc1`, the call was inactive and the cell number change is -1.06%. Turning to `COc1ccccc1CCC(=O)N1CCC(n2nccc2NC(=O)CC(C)C)CC1`, the “lipid storage change, negative = inhibition” value is -24.1% (inactive) and the cell number change is -2.79%. The like results for `Cc1ccc(S(=O)(=O)N(C)c2nc3ccccc3[nH]c2=S)cc1` were, in that order, -4.12% (inactive) and 4.96%. The like results for `COc1cc(CN2CCc3ccc(NC(=O)CCc4ccccc4OC)cc3C2)ccc1O` were, in that order, -2.88% (inactive) and -9.87%. Regarding `CCOC(=O)C1[C@H]2C(=O)N(C(C)c3ccc(OC)cc3)C[C@]23C=C[C@H]1O3` (stereo partly drawn), the “lipid storage change, negative = inhibition” value was 4.99% (inactive) and the cell number change is -3.61%. Consider `O=C(Nc1nc2c(Cl)cccc2s1)c1ccc([N+](=O)[O-])o1`, for which the Potency was 11.6 µM (active) and the cell number change was -16.1%. For `O=C(COC(=O)c1ccc(Cl)cc1[N+](=O)[O-])NC(=O)c1ccccc1`, the result was inactive and the cell number change was -11.4%.

On to `Cc1onc(-c2ccccc2Cl)c1C(=O)Oc1cc(N)n(S(=O)(=O)c2ccc(F)cc2)n1`, for which the “lipid storage change, negative = inhibition” value is -2.64% (inactive) and the cell number change was -4.68%. The like results for `O=[N+]([O-])c1ccc(NC(=S)N2CCOCC2)cc1` were, in that order, -4.46% (inactive) and -10.6%. With `O=C(CSc1ncn[nH]1)N1CCN(S(=O)(=O)c2ccccc2)CC1`, the “lipid storage change, negative = inhibition” value was 4.24% (inactive) and the cell number change was 11.4%. Turning to `CS(=O)(=O)N(CC(=O)N1CCc2ccccc2C1)Cc1ccc(F)cc1`, the Potency is 0.13 µM (active) and the cell number change was -12.3%. For the compound `CCCC(C(=O)NC1CCCC1)N(C(=O)c1snc(C(N)=O)c1N)c1ccc(F)cc1` (stereo not drawn), the “lipid storage change, negative = inhibition” value is 23.9% (inactive) and the cell number change is -10.5%. For `Cc1cc(C(=O)N2CCN(S(=O)(=O)c3ccccc3)CC2)c(C)o1` the same measures were 21.7% (inactive) and 15.7%. With `O=C(Cn1cnc2ccccc2c1=O)c1ccccc1`, the “lipid storage change, negative = inhibition” value was 3.76% (inactive) and the cell number change is -5.21%. For `Cc1ccccc1OC(C)C(=O)N1CCC(Cc2ccccc2)CC1` (stereo not drawn) the same measures were -2.98% (inactive) and 12.1%.

In the case of `CCN(CC)c1nc2n(c(=O)n1)CCN2CC`, the Potency was 5.17 µM (active) and the cell number change was found to be 14.9%. `Cc1ccc(/C(O)=C2/C(=O)C(=O)N(CCN3CCOCC3)C2c2ccccn2)cc1` (stereo not drawn): the Potency is 29.1 µM (active). For `CCOc1ccccc1N1C(=O)c2ccc(C(=O)O)cc2C1=O`, the Potency is 4.61 µM (active) and the cell number change stood at -1.3%. `CNC(C)C#Cc1ccc2oc3cccc(OC)c3c(=O)c2c1` (stereo not drawn): the outcome was inactive and the cell number change is 16.5%. Turning to `CN1CCCC(OC(=O)c2cccc(S(=O)(=O)N3CCCCCC3)c2)C1` (stereo not drawn), the “lipid storage change, negative = inhibition” value was -6.87% (inactive) and the cell number change was 5.11%. The like results for `Cn1c(CC(=O)Nc2cccc(Cl)c2Cl)nnc1SCC(=O)NC1=NCCS1` were, in that order, 19% (inactive) and 10.7%. The like results for `Cc1cc(C)nc(SCC(=O)N/N=C/c2cccc([N+](=O)[O-])c2)n1` were, in that order, 5.85% (inactive) and 0.279%.

With `CCOc1cc(CNCCCN2CCOCC2)ccc1OCC(=O)Nc1cccc2ccccc12`, the compound was classed as inactive and the cell number change worked out at 9%. `O=c1oc(-c2cccs2)nc2sc3c(c12)CCC3`: the “lipid storage change, negative = inhibition” value was -1.18% (inactive) and the cell number change stood at 1.06%.

Turning to `Cc1cccc(N2CCN(C(=O)CC(NC(=O)c3ccccc3Cl)c3ccccc3)CC2)c1C` (stereo not drawn), the Potency is 10.3 µM (active) and the cell number change came out at -1.65%.

With `CCN1CCCC(OC(=O)Nc2ccccc2)C1` (stereo not drawn), the outcome was inactive and the cell number change was -14.2%. As for `O=C(NCCc1ccc(Cl)cc1)c1ccc(CS(=O)Cc2ccc(Cl)cc2)o1` (stereo not drawn), the outcome was inactive. Turning to `CCCNC(=O)CN(C)S(=O)(=O)c1ccc(F)cc1`, the “lipid storage change, negative = inhibition” value was -19.4% (inactive) and the cell number change was -1.04%.

With `CC(C)(C)NC(=O)NC12CC3CC(CC(C3)C1)C2`, the “lipid storage change, negative = inhibition” value is 7.75% (inactive) and the cell number change was determined as 0.331%. For `O=S(=O)(c1ccc(Br)cc1)c1nc(-c2ccccc2)oc1NCCN1CCOCC1` the same measures were 0.674% (inactive) and 2.89%. The like results for `CCCn1c(SCC(=O)Nc2nnc(C)s2)nnc1-c1ccoc1C` were, in that order, 9.42% (inactive) and -14%. The like results for `O=C(CN1CCCCCC1)Nc1cccc(NC(=O)CN2CCCCCC2)c1` were, in that order, -3.29% (inactive) and -11.3%. Take `CC(C)Nc1ccc(C(CC(N)=O)NC(=O)Cc2ccc(Cl)cc2)cc1[N+](=O)[O-]` (stereo not drawn): the “lipid storage change, negative = inhibition” value was -6.83% (inactive). Consider `CCNCc1cc(Br)c(OCC(=O)Nc2ccccc2)c(OC)c1`, for which the “lipid storage change, negative = inhibition” value was 7.44% (inactive) and the cell number change came to 1.4%. Take `O=C1C2C3C=CC(C3)C2C(=O)N1c1cccc2ccccc12` (stereo not drawn): the call was inactive. `O=C(CC1Sc2ccccc2NC1=O)NCc1ccccc1` (stereo not drawn): the “lipid storage change, negative = inhibition” value is 9.46% (inactive) and the cell number change was 0.893%. On to `CC(=O)NCCOC(=O)Nc1ccncc1`, for which the Potency is 18.4 µM (active) and the cell number change was -23.8%. For the compound `Cc1ccc(S(=O)(=O)c2c(O)c3ccc(C(=O)O)cc3[nH]c2=O)cc1`, the Potency was 11.6 µM (active) and the cell number change was -5.9%.

For `CCCCN(C)CCn1c(=S)[nH]c2cc(OCC)c(OCC)cc2c1=O`, the compound was called inactive and the cell number change is 5.41%.

On to `O=C(COc1ccc(Br)cc1)NCCCn1ccnc1`, for which the “lipid storage change, negative = inhibition” value was -17.2% (inactive) and the cell number change was 9.25%. With `CCCCNC(=O)CCn1c(=O)c2cccn2c2ccc(F)cc21`, the “lipid storage change, negative = inhibition” value is -5.76% (inactive) and the cell number change came to -8.11%.

For the compound `CNc1cc(C)c(C#N)c2nc3ccccc3n12`, the result was inactive and the cell number change came to -18.9%.

Turning to `CCC1(C)CC(CC(=O)O)(c2ccccc2OC)CCO1` (stereo not drawn), the Potency is 29.1 µM (active) and the cell number change is -13.5%.
